# Screening data: PubChem, National Center for Advancing Translational Sciences (NCATS)
# Vif-APOBEC3G blk: blocks the Vif interaction with human APOBEC3G. Q9HC16. HeLa A3G-eYFP + Vif (tagged APOBEC3G with the HIV-1 protein that degrades it), YFP fluorescence, overnight. Potency, µM (top dose mostly 46.1 µM), for inactives: at the top dose activity, negative = active, actives largely listed as inhibitors. 410,000 compounds, 0.076% hits. AID 602310; note: potency is the fitted concentration of half-maximal effect; % is set by controls: 0 for no effect and ±100 for the full control effect; nearly all actives have a fitted effect of over 60% in size
# Target sequence (Q9HC16 whole entry, looked up): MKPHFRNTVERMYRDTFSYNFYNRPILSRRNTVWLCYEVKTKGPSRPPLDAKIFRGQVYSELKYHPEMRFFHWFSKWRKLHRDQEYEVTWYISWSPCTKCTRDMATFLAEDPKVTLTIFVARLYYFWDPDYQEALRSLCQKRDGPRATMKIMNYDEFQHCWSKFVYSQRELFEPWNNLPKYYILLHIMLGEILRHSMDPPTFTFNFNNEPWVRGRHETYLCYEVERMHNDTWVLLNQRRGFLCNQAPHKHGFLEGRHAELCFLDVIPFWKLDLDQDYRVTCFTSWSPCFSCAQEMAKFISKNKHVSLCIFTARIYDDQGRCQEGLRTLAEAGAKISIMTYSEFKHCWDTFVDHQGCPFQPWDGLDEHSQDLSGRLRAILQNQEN
#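 HeLa cells stably expressing Vif and C-terminally eYFP-tagged A3G, seeded overnight at 37 deg C, then exposed to compound by pintool overnight at 37 deg C. Rise in yellow fluorescence (Ex 488/Em 500-530, Acumen) marks blocked Vif-driven A3G degradation.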
# ASM inhibitor: blocks human secretory acid sphingomyelinase | P17405 | placental ASM, HMU-PC fluorogenic substrate, 60 min | Potency, µM (titrated, usually from 57.5 µM), without a hit: at the top dose activity change, negative = inhibition, hits mostly inhibitors | 340,000 compounds, 0.006% hits | AID 504937; note: potency is the fitted concentration of half-maximal effect
#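 Fluorescence read-out (Ex 386 nm, Em 447 nm) after stopping the reaction at pH 10. Enzyme: ASM from human placenta; substrate HMU-PC0, 9 uM final; 60 min, 37 °C. Compound preincubation 10 min, ambient temperature.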
# Akt phos inh: blocks phosphorylation of Akt. 360,000 compounds, 0.32% hits. AID 651550. Neuro2A IGF-stimulated pAkt S473 HTRF, 20 min; hits give low values. activity change, % for hits at 50 µM; in the data active = activity change below about -80%; inconclusive = mostly about -51% to -80%; note: % is set by controls: 0 for no effect and ±100 for the full control effect
#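 Single-point screen (50 µM final compound) in Neuro2A cells stimulated 20 min with 6 nM IGF at 37 deg C. After lysis, Ser473-phosphorylated Akt read by HTRF (ex 330 nm, em 615/665 nm) as the 665/615 ratio.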
# Vif-APOBEC3F blk: inhibitors of Vif-A3F interaction | Potency, µM (series often up to 46.1 µM), inactives show top-dose activity, negative = active | 390,000 compounds, 0.2% hits | HeLa A3F-eYFP + Vif (tagged APOBEC3F with the HIV-1 protein that degrades it), YFP fluorescence increase; note: potency is the fitted concentration of half-maximal effect; % of control where 0% means no effect; nearly all actives have a fitted effect of over 65% in size
#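 HeLa cells stably expressing Vif plus C-terminally eYFP-tagged A3F were seeded, incubated overnight at 37 deg C, dosed with compound, incubated overnight again at 37 deg C. Yellow fluorescence (Ex 488/Em 500-530) reported blocked Vif-mediated A3F-eYFP degradation.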
# TSG101-PTAP inh: blocks PTAP/TSG101 interaction to inhibit HIV-1 budding; Q99816; Fluorescence polarization, FITC-PTAP peptide / Tsg101 binding; Potency, µM (highest dose often 115 µM), for inactives: top-dose activity change, negative = inhibition, usual class: inhibitors; 340,000 tested, under 10 active; active = well fitted inhibition curve with a large enough effect in the main read-out, with a control signal flat, not every such curve was filed as active; inconclusive = small, poorly fitted or top-dose-only effect, or effect the other way, or a change in a side signal; inactive = no such curve, though single readings can be large or run the other way; note: potency is the fitted concentration of half-maximal effect; % of control where 0% means no effect
# Target sequence (Q99816 whole entry, looked up): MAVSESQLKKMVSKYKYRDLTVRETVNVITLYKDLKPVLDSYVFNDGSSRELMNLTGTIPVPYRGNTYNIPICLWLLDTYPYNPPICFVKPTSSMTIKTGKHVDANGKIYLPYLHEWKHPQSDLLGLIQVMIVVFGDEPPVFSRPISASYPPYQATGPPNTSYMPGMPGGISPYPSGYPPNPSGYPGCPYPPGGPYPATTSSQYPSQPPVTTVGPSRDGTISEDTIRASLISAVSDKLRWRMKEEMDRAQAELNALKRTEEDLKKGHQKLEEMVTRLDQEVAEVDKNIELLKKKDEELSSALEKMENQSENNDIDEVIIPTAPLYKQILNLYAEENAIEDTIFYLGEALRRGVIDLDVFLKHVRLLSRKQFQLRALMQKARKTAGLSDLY
#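 Fluorescence anisotropy tracks displacement of a FITC-tagged PTAP peptide (50 nM) from the Tsg101 binding domain (10 uM), following a 20 min room-temperature incubation at pH 7.5.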
# ALOX12 inh: inhibitors of human 12S-lipoxygenase ALOX12 | purified 12hLO, xylenol orange hydroperoxide absorbance | P18054 | 580,000 compounds, 1.1% hits | Potency, µM (top dose mostly 108 µM), for the others: top-dose activity change, negative = inhibition, most hits filed as inhibitors; note: potency is the fitted concentration of half-maximal effect; % is set by controls: 0 for no effect and ±100 for the full control effect
#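 Hydroperoxide product was detected by ferrous iron/xylenol orange as the 573 to 405 nm absorbance ratio. Arachidonic acid at 40 uM (final) was turned over for 30 min at room temperature by 150 nM human 12hLO, pH 7.0 Hepes buffer, after 15 min compound preincubation.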
# The depositor's hits bear a star; i = inactive; ? = inconclusive; nt = no result given; [ ] = another dose, or the depositor's remark. This is a sample that favours compounds with a hit; in the whole collection about 1.4% have one here. Unless noted, calls come from the whole dose curve; as a rule, active = well fitted curve in the direction sought with a large enough effect; inconclusive = small, poorly fitted or top-dose-only effect, or another doubt; inactive = no such curve, though single readings can be large; an effect the other way counts as inactive or inconclusive.
SMILES,Vif-APOBEC3G blk,ASM inhibitor,Akt phos inh,Vif-APOBEC3F blk,TSG101-PTAP inh,ALOX12 inh
CC(C)C[C@H]1CNC(=S)N1C[C@H]1CCCN1C[C@H](Cc1ccc(O)cc1)N1C[C@H](Cc2ccc(O)cc2)N(CCc2ccccc2)C1=S,-23.9%,nt,i,nt,nt,44.7µM*
COC(=O)c1ccc([C@H]2Nc3ccc(S(=O)(=O)Nc4ccc(F)cc4)cc3[C@H]3C=CC[C@H]32)cc1,-0.2%,nt,nt,1.5%,nt,5.0%
O=C1ON=C(c2ccccc2)/C1=C/c1ccc(-c2ccccc2[N+](=O)[O-])o1,?,-3.2%,i,0.2%,-2.2%,3.98µM*
COc1ccc(-c2noc3c2-c2nc(-c4ccccc4F)sc2CC3)cc1,0.7%,?,i,-4.3%,3.7%,39.8µM*
S=c1sc2c(s1)SC1c3ccccc3CC1S2 (stereo not drawn),nt,nt,nt,nt,nt,15.8µM*
O=C(COc1ccc(Br)cc1)N1CCOCC1,2.4%,3.5%,i,-10.2%,-5.2%,27.5%
COc1cc(N(C)C)c(OC)cc1/C=C/c1ccnc2ccccc12,7.08µM*,nt,nt,nt,nt,nt
O=C(/C=C/c1ccccc1)c1ccccc1,?,-4.8%,i,?,0.0%,2.7%
COc1cccc(CN2CCOC3CCN(CCCc4ccccc4)CC3C2=O)c1 (stereo not drawn),nt,nt,nt,nt,nt,-2.2%[176 µM]
C=CCN1C(=O)/C(=C/c2ccc(O)c(OC)c2)S/C1=N/c1nccs1,?,?,i,31.6µM*,15.9%,-24.1%
N#Cc1nc(-c2ccccc2F)oc1NCc1ccco1,nt,nt,nt,nt,nt,-0.4%
Cc1nnc(NC(=O)C2CC(c3ccccc3)=NO2)s1 (stereo not drawn),nt,nt,nt,nt,nt,16.3%
CC1(C)CC(NC(=O)C2CCCN(c3ncnc4nc[nH]c34)C2)CC(C)(C)N1 (stereo not drawn),nt,nt,nt,nt,nt,7.0%
COc1ccc(/C=C(\C#N)C(=O)Nc2ccccc2C(=O)O)cc1OC(=O)c1ccccc1Cl,nt,nt,nt,nt,nt,39.8µM*
COc1ccc(C2CC(=O)Nc3c(C(=O)O)cn(-c4ccc(F)cc4)c32)cc1O (stereo not drawn),nt,nt,nt,nt,nt,-9.5%
COc1ccc(/C=N/OC(=O)COc2cccc(C)c2C)cc1COc1ccc(F)cc1,nt,nt,nt,nt,nt,-6.2%
CSc1ccc(NC(=O)C2C(C=C(C)C)C2(C)C)cc1 (stereo not drawn),nt,nt,nt,nt,nt,-23.2%
O=C1c2ccccc2C(=O)C1c1ccnc2ccccc12,0.3%,-6.5%,-122.4%*,-6.2%,-3.6%,-3.6%
O=C(CCC(=O)c1cccs1)NCCC(=O)Nc1ccc(F)c(Cl)c1,nt,nt,nt,nt,nt,50.1µM*
CCn1c2ccccc2c2cc(CNCCc3c[nH]c4ccccc34)ccc21,nt,nt,nt,nt,nt,39.8µM*
Cc1ccc2[nH]c3c(c2c1)CN(C(=O)CN1CCN(c2cccc(C)c2C)CC1)CC3,-17.4%,-8.3%,i,-1.2%,-13.9%,39.8µM*
COC(=O)/C(=C/c1ccco1)NC(=O)c1ccccc1,0.1%,5.5%,i,-1.7%,-5.6%,-0.8%
COc1ccc(OC)c2sc(NC(=O)CCS(=O)(=O)c3ccccc3)nc12,11.2µM*,-4.7%,i,2.6%,-3.3%,14.7%
Cc1cccc(C)c1NC(=O)CCCSc1nnc(-c2ccco2)o1,-5.7%,-4.2%,-110.9%*,?,-6.0%,0.0%
Cc1cc(-c2ccc(C)c(S(=O)(=O)Nc3ccccc3F)c2)on1,nt,nt,nt,nt,nt,30.5%
SMILES,Vif-APOBEC3G blk,ASM inhibitor,Akt phos inh,Vif-APOBEC3F blk,TSG101-PTAP inh,ALOX12 inh
O=C(CN1C(=O)NC(c2ccc(Cl)cc2)C2=C1COC2=O)Nc1ccc(C(F)(F)F)cc1 (stereo not drawn),nt,nt,nt,nt,nt,8.91µM*
CN(C)/C=C/C(=O)c1cnc(-c2cccc(Cl)c2)s1,-0.5%,-9.5%,i,5.1%,-4.9%,31.6µM*
O=C(O)c1ccc(NC(=S)NC(=O)c2cccc(COc3ccccc3)c2)cc1,-6.3%,-1.2%,i,0.6%,-5.5%,7.94µM*
Cc1ccccc1NC(=O)c1sc2c(c1C)C(c1cccs1)CC(=O)N2 (stereo not drawn),nt,nt,nt,nt,nt,25.1µM*
COC(=O)COc1ccc2c(=O)c(Oc3cc(C)ccc3C)coc2c1,nt,nt,nt,nt,nt,4.9%
COc1cc(NC(=O)N2c3ccccc3Sc3ccccc32)c(C(=O)O)cc1OC,-2.4%,12.6%,i,-8.0%,-5.5%,20µM*
CCC(NC(=O)C1CCCO1)c1ccccc1OC(C)C (stereo not drawn),nt,nt,nt,nt,nt,1.0%
CCc1cc(/C(Cc2csc(C)n2)=N/O)c(O)cc1O,-3.6%,-7.2%,-103.8%*,2.2%,-2.8%,0.0%
CCC(C)N(C(=O)COc1ccccc1C(=O)NCc1ccccc1)C1CCS(=O)(=O)C1 (stereo not drawn),-0.6%,1.8%,i,8.1%,0.2%,0.0%
CN(C)c1ccc(C#N)cc1,nt,nt,nt,nt,nt,-17.3%
S=c1nc(-c2ccccc2)[nH]n1-c1ccccc1,-0.5%,2.1%,i,-12.1%,-9.3%,?
Clc1ccc2c(c1)nc(CN1CCOCC1)n2Cc1ccccc1,nt,nt,nt,nt,nt,42.1%
CCOC(=O)c1cccc(NC(=O)c2cnc3ccccc3n2)c1,-15.4%,-16.0%,-95.7%*,-15.4%,2.0%,8.8%
COCCNc1cc(-c2ccc3ccccc3n2)c2cc[nH]c2n1,nt,nt,nt,nt,nt,35.1%
COc1ccc(NS(=O)(=O)c2cc(OC)ccc2NC(=O)c2cc(C)oc2C)cc1,?,-21.5%,i,-6.5%,-7.5%,35.5µM*
O=C(c1ccccc1)N1CCCC(n2cc(-c3nc(-c4ccccc4)no3)nn2)C1 (stereo not drawn),nt,nt,nt,nt,nt,2.6%
Fc1ccccc1CN1CCN(c2ncccn2)CC1,-3.6%,-1.1%,i,11.0%,1.4%,0.562µM*
CN(C)c1ccc(/C=C/c2cc(/C=C/c3ccc(N(C)C)cc3)c3ccccc3n2)cc1,2.82µM*,nt,nt,nt,nt,nt
CC1(C)C2CC=C(/C=N/NC(N)=O)C1C2 (stereo not drawn),nt,nt,nt,nt,nt,-5.6%
CC1(NC(=O)c2n[nH]c(=O)c3ccccc23)CCS(=O)(=O)C1 (stereo not drawn),nt,nt,nt,nt,nt,1.4%
CC1(OC(=O)c2ccco2)C(=O)C=C2C=C(C3CC3)OC=C2C1=O (stereo not drawn),1.7%,-0.1%,i,2.1%,-7.6%,44.7µM*
CC1CCC(C#N)(N(C)C(=O)CN(C)CC(=O)Nc2cccc(F)c2)CC1 (stereo not drawn),nt,nt,nt,nt,nt,8.7%
